Experimental findings from PMC7862700, “An all-to-all approach to the identification of sequence-specific readers for epigenetic DNA modifications on cytosine” are described below.

Sequence of HSF1 (Q00613 whole entry): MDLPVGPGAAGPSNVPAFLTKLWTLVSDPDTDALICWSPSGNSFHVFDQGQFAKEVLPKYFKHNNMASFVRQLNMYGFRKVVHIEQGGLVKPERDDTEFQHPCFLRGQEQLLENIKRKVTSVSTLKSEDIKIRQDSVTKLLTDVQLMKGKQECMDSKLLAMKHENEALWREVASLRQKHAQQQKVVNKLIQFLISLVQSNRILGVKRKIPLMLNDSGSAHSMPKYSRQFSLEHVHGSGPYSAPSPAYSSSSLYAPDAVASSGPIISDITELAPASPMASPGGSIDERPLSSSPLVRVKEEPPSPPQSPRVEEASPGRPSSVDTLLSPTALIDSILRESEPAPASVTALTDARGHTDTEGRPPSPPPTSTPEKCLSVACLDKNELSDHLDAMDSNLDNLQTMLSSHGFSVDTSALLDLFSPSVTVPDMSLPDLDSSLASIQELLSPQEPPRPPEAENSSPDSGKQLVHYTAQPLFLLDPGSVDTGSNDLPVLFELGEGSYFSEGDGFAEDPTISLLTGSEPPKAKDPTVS

For one assay, the target named is T1, FEV (Homo sapiens, UniProt Q99581 1-238).
T1 sequence: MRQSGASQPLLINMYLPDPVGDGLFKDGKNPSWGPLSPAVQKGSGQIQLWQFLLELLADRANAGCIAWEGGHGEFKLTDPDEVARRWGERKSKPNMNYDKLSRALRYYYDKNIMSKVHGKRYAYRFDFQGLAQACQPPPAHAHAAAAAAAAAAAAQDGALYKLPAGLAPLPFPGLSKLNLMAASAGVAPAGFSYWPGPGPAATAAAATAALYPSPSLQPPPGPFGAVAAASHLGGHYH
In words: DAPPL (digital affinity profiling via proximity ligation, sequencing); 10 mM Tris-HCl pH 7.5, 50 mM NaCl, 1 mM DTT, 4% glycerol, room temperature, 30 min; GST-TFs on glutathione beads, 16-mer random dsDNA library, 0.1% formaldehyde crosslink after washing; high values mean tight binding. Conditions: protein: recombinant; tags: N-terminal GST; dsDNA, one strand shown. An outline of the steps: (§1)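 Human transcription factors were made in yeast as GST fusions, captured on glutathione beads and barcoded with DNA. With a tag-only sample included, the pool was incubated with 200 nmole of a random double-stranded 16-mer DNA library in Tris/NaCl/DTT/glycerol buffer at room temperature for 30 min, then crosslinked with 0.1% formaldehyde after washing, ligated by proximity, amplified and sequenced. For binding signal, each hexamer's read frequency for a factor is divided by its frequency for the tag-only sample.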
As for ACGGAT, the binding signal is 1.54 fold enrichment (6-mer frequency, TF over GST control).

Turning to ATCGCC, the binding signal was 1.24 fold enrichment (6-mer frequency, TF over GST control).

On to TCTCGG, for which the binding signal was 1.31 fold enrichment (6-mer frequency, TF over GST control).

For the sequence TCTTAT, the binding signal was 1.27 fold enrichment (6-mer frequency, TF over GST control).

Regarding CTACAT, the binding signal is 1.44 fold enrichment (6-mer frequency, TF over GST control).

Regarding TAGATG, the binding signal was 1.22 fold enrichment (6-mer frequency, TF over GST control).

As to TCCCCC, the binding signal was 1.44 fold enrichment (6-mer frequency, TF over GST control).

Turning to AAAATG, the binding signal was 1.16 fold enrichment (6-mer frequency, TF over GST control).

TCACTG: the binding signal is 1.22 fold enrichment (6-mer frequency, TF over GST control).

Turning to GTTCTG, the binding signal is 1.03 fold enrichment (6-mer frequency, TF over GST control).

Regarding CCTTTC, the binding signal was 1.71 fold enrichment (6-mer frequency, TF over GST control).

Regarding CAATTA, the binding signal was 1.08 fold enrichment (6-mer frequency, TF over GST control).

For the sequence CAAGAT, the binding signal is 1.02 fold enrichment (6-mer frequency, TF over GST control).

As to GCTCAC, the binding signal was 1.54 fold enrichment (6-mer frequency, TF over GST control).

For TTTGTA, the binding signal is 1.52 fold enrichment (6-mer frequency, TF over GST control).

For TTTTGG, the binding signal is 1.38 fold enrichment (6-mer frequency, TF over GST control).

With ATGGAT, the binding signal was 1.04 fold enrichment (6-mer frequency, TF over GST control).

As to GAACAA, the binding signal is 1.11 fold enrichment (6-mer frequency, TF over GST control).

For the sequence TCACTT, the binding signal is 1.99 fold enrichment (6-mer frequency, TF over GST control).

On to GCCTAA, for which the binding signal was 1.21 fold enrichment (6-mer frequency, TF over GST control).

Regarding CCTGAT, the binding signal is 1.32 fold enrichment (6-mer frequency, TF over GST control).

On to AATACC, for which the binding signal was 1.23 fold enrichment (6-mer frequency, TF over GST control).

Consider ATTATA, for which the binding signal is 1.32 fold enrichment (6-mer frequency, TF over GST control).

Take GATCCT: the binding signal is 1.23 fold enrichment (6-mer frequency, TF over GST control).

Turning to ATCTGC, the binding signal was 1.41 fold enrichment (6-mer frequency, TF over GST control).

Consider ATACCT, for which the binding signal was 1.04 fold enrichment (6-mer frequency, TF over GST control).

In the case of TGTTTC, the binding signal is 1.97 fold enrichment (6-mer frequency, TF over GST control).

Turning to TATGCT, the binding signal is 1.24 fold enrichment (6-mer frequency, TF over GST control).

TGGCTT: the binding signal was 1.34 fold enrichment (6-mer frequency, TF over GST control).

Take CTGATT: the binding signal was 1.05 fold enrichment (6-mer frequency, TF over GST control).

As for ACTCCG, the binding signal was 1.49 fold enrichment (6-mer frequency, TF over GST control).

With GTTGCT, the binding signal is 1.18 fold enrichment (6-mer frequency, TF over GST control).

Turning to TAATAC, the binding signal is 1.12 fold enrichment (6-mer frequency, TF over GST control).

In the case of TCTCAG, the binding signal was 1.37 fold enrichment (6-mer frequency, TF over GST control).

For TAAAAT, the binding signal is 1.14 fold enrichment (6-mer frequency, TF over GST control).

TGCGCT: the binding signal is 1.25 fold enrichment (6-mer frequency, TF over GST control).

As to CCACTA, the binding signal is 1.08 fold enrichment (6-mer frequency, TF over GST control).

Consider TTCGCT, for which the binding signal is 1.2 fold enrichment (6-mer frequency, TF over GST control).

For the sequence CCGCAT, the binding signal is 1.49 fold enrichment (6-mer frequency, TF over GST control).

Turning to ATCTCG, the binding signal is 1.19 fold enrichment (6-mer frequency, TF over GST control).

For the next assay, the target named is ETV5 (Homo sapiens, UniProt P41161 1-510). The assay is described as above. Conditions: protein: recombinant; tags: N-terminal GST; dsDNA, one strand shown. An outline of the steps: as §1
Sequence of ETV5 (P41161 whole entry): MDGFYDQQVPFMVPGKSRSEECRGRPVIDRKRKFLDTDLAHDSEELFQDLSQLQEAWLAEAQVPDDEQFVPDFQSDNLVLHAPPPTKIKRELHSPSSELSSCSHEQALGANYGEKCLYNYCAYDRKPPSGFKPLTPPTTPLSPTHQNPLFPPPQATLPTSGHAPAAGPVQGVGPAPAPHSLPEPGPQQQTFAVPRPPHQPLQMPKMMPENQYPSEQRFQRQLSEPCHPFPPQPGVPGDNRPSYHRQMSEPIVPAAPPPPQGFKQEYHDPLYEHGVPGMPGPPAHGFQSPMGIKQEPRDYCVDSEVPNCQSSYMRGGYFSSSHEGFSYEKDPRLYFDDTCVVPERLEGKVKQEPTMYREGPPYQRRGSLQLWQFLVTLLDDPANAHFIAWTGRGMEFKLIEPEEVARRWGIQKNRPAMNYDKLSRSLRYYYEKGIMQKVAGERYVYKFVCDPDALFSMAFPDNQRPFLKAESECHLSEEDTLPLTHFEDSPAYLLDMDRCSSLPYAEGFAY
In the case of ACGGAT, the binding signal is 1.32 fold enrichment (6-mer frequency, TF over GST control).

Regarding ATCGCC, the binding signal is 1.23 fold enrichment (6-mer frequency, TF over GST control).

For the sequence TCTCGG, the binding signal is 1.41 fold enrichment (6-mer frequency, TF over GST control).

As for TCTTAT, the binding signal is 1.26 fold enrichment (6-mer frequency, TF over GST control).

Take CTACAT: the binding signal is 1.45 fold enrichment (6-mer frequency, TF over GST control).

For TAGATG, the binding signal is 1.22 fold enrichment (6-mer frequency, TF over GST control).

On to TCCCCC, for which the binding signal was 1.48 fold enrichment (6-mer frequency, TF over GST control).

On to AAAATG, for which the binding signal is 1.23 fold enrichment (6-mer frequency, TF over GST control).

TCACTG: the binding signal is 1.15 fold enrichment (6-mer frequency, TF over GST control).

With GTTCTG, the binding signal is 1.08 fold enrichment (6-mer frequency, TF over GST control).

Regarding CCTTTC, the binding signal is 1.51 fold enrichment (6-mer frequency, TF over GST control).

For the sequence CAATTA, the binding signal is 1.16 fold enrichment (6-mer frequency, TF over GST control).

Turning to CAAGAT, the binding signal was 1.1 fold enrichment (6-mer frequency, TF over GST control).

For the sequence GCTCAC, the binding signal is 1.47 fold enrichment (6-mer frequency, TF over GST control).

On to TTTGTA, for which the binding signal was 1.64 fold enrichment (6-mer frequency, TF over GST control).

In the case of TTTTGG, the binding signal is 1.55 fold enrichment (6-mer frequency, TF over GST control).

In the case of ATGGAT, the binding signal was 1.07 fold enrichment (6-mer frequency, TF over GST control).

For GAACAA, the binding signal was 1.18 fold enrichment (6-mer frequency, TF over GST control).

TCACTT: the binding signal is 1.75 fold enrichment (6-mer frequency, TF over GST control).

As for GCCTAA, the binding signal is 1.19 fold enrichment (6-mer frequency, TF over GST control).

Turning to CCTGAT, the binding signal is 1.49 fold enrichment (6-mer frequency, TF over GST control).

With AATACC, the binding signal was 1.13 fold enrichment (6-mer frequency, TF over GST control).

On to ATTATA, for which the binding signal is 1.29 fold enrichment (6-mer frequency, TF over GST control).

Turning to GATCCT, the binding signal was 1.27 fold enrichment (6-mer frequency, TF over GST control).

For the sequence ATCTGC, the binding signal was 1.46 fold enrichment (6-mer frequency, TF over GST control).

Consider ATACCT, for which the binding signal is 1.01 fold enrichment (6-mer frequency, TF over GST control).

On to TGTTTC, for which the binding signal was 1.83 fold enrichment (6-mer frequency, TF over GST control).

With TATGCT, the binding signal was 1.39 fold enrichment (6-mer frequency, TF over GST control).

TGGCTT: the binding signal is 1.19 fold enrichment (6-mer frequency, TF over GST control).

For the sequence CTGATT, the binding signal was 1.25 fold enrichment (6-mer frequency, TF over GST control).

Turning to ACTCCG, the binding signal was 1.44 fold enrichment (6-mer frequency, TF over GST control).

With GTTGCT, the binding signal is 1.28 fold enrichment (6-mer frequency, TF over GST control).

As to TAATAC, the binding signal was 1.04 fold enrichment (6-mer frequency, TF over GST control).

Turning to TCTCAG, the binding signal was 1.33 fold enrichment (6-mer frequency, TF over GST control).

Regarding TAAAAT, the binding signal was 1.22 fold enrichment (6-mer frequency, TF over GST control).

As to TGCGCT, the binding signal was 1.28 fold enrichment (6-mer frequency, TF over GST control).

As to CCACTA, the binding signal is 1.12 fold enrichment (6-mer frequency, TF over GST control).

With TTCGCT, the binding signal is 1.24 fold enrichment (6-mer frequency, TF over GST control).

For CCGCAT, the binding signal is 1.65 fold enrichment (6-mer frequency, TF over GST control).

As for ATCTCG, the binding signal was 1.35 fold enrichment (6-mer frequency, TF over GST control).

The target in another assay is HSF1 (Homo sapiens, UniProt Q00613 1-529). Described as above. The note with it: protein: recombinant; tags: N-terminal GST; chain copies: 3; dsDNA, one strand shown. An outline of the steps:
as §1
As for ACGGAT, the binding signal is 1.18 fold enrichment (6-mer frequency, TF over GST control).

For ATCGCC, the binding signal was 1.28 fold enrichment (6-mer frequency, TF over GST control).

As to TCTCGG, the binding signal is 1.89 fold enrichment (6-mer frequency, TF over GST control).

Regarding TCTTAT, the binding signal is 1.57 fold enrichment (6-mer frequency, TF over GST control).

As for CTACAT, the binding signal was 1.17 fold enrichment (6-mer frequency, TF over GST control).

For TAGATG, the binding signal was 1.66 fold enrichment (6-mer frequency, TF over GST control).

Turning to TCCCCC, the binding signal was 1.41 fold enrichment (6-mer frequency, TF over GST control).

Regarding AAAATG, the binding signal was 1.15 fold enrichment (6-mer frequency, TF over GST control).

Consider TCACTG, for which the binding signal is 1.15 fold enrichment (6-mer frequency, TF over GST control).

In the case of GTTCTG, the binding signal is 1.84 fold enrichment (6-mer frequency, TF over GST control).

For CCTTTC, the binding signal was 1.43 fold enrichment (6-mer frequency, TF over GST control).

Take CAATTA: the binding signal was 1.12 fold enrichment (6-mer frequency, TF over GST control).

Consider CAAGAT, for which the binding signal was 1.18 fold enrichment (6-mer frequency, TF over GST control).

On to GCTCAC, for which the binding signal was 1.22 fold enrichment (6-mer frequency, TF over GST control).

Turning to TTTGTA, the binding signal is 1.65 fold enrichment (6-mer frequency, TF over GST control).

Regarding TTTTGG, the binding signal is 1.44 fold enrichment (6-mer frequency, TF over GST control).

Consider ATGGAT, for which the binding signal is 1.26 fold enrichment (6-mer frequency, TF over GST control).

As for GAACAA, the binding signal was 1.5 fold enrichment (6-mer frequency, TF over GST control).

As to TCACTT, the binding signal was 1.14 fold enrichment (6-mer frequency, TF over GST control).

With GCCTAA, the binding signal was 1.38 fold enrichment (6-mer frequency, TF over GST control).
